# Shown are actives, neighbours in structure and some others; about 4.5% of the full set was active somewhere.
# Rpn11 inh = blocks the human proteasome subunit Rpn11; human 26S proteasome, Ub4-pepOG fluorescence polarization; 20S core pre-blocked with epoxomicin; inhibition, % at 20 µM; hit rate 0.59% among 360,000;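 active means inhibition at 20 µM, scaled to each plate's controls, above about 33%, limit read from the data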
# GRIN3A LBD mod = NR3A (human) ligand-binding domain modulation; AID 1259313; Tm shift relative to glycine control, % at 25 µM; NR3A LBD differential scanning fluorimetry, Tm shift; 0% = protein alone, 100% = glycine-bound protein; hit rate 2.5% among 340,000;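 active means melting temperature shift of at least 10% of the positive control shift, at one fixed dose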
# EBNA-1 inh = blocks EBNA-1 binding to DNA | EBNA-1 DNA binding, fluorescence polarization | inhibition, % at 14.8 µM | hit rate 0.34% among 300,000; in the data active means inhibition above about 28%
# TPT1 inhibitor = C. albicans TPT1 enzyme inhibition | recombinant caTPT1, FP RNA substrate dephosphorylation | inhibition, % at 5 µM | hit rate 0.81% among 300,000;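 active means inhibition above the mean of all tested compounds plus 3 SD, set per screening campaign, cut at about 24% in these data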;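 further: plate controls were DMSO alone for no effect and ferristatin control at 100 nM for full effect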
# dFosB activator = activators of mouse delta FosB homodimer | P13346 | purified delta FosB, TAMRA-CDK5 oligo fluorescence polarization; percent of positive-control signal above neutral wells | activation, % at 25 µM | hit rate 0.99% among 340,000;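 active means mean activation above about 17%, with every replicate also reaching it, limit read from the data, passing the limit was not always enough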
# Target sequence (P13346 whole entry, looked up): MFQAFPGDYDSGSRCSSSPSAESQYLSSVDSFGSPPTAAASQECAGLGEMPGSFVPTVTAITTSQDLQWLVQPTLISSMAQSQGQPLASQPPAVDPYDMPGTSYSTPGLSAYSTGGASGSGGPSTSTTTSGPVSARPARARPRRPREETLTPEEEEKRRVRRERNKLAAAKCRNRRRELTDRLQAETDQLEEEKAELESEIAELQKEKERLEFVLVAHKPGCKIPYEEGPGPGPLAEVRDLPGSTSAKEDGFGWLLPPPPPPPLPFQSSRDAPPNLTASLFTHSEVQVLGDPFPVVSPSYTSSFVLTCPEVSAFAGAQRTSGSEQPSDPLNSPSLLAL
# ZTA counter = ZTA (EBV) inhibition in EBNA-1 counter-screen | ZTA-DNA binding, fluorescence polarization | P03206 | hit rate 0.15% among 320,000 | inhibition, % at 11 µM; in the data active means inhibition above about 33%
# Target sequence (P03206 whole entry, looked up): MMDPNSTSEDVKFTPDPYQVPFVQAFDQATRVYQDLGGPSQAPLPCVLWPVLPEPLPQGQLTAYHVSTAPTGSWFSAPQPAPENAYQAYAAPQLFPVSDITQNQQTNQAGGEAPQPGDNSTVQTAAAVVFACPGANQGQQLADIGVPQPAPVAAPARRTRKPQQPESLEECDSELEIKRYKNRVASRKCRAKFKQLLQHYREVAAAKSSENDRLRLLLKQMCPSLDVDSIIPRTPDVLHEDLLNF
# * hit, by the source's call; nt = no result given; + = active, no number.
SMILES,Rpn11 inh,GRIN3A LBD mod,EBNA-1 inh,TPT1 inhibitor,dFosB activator,ZTA counter
Cc1ccc(C(=O)Cn2c(C)cc(C)c(C#N)c2=O)cc1,-0.2,13.1*,-8.3,-2.7,-8.4,1.1
O=C(Nc1ccc(F)cc1)Nc1cccc(Br)c1,7.3,43.4*,-10.0,-2.1,nt,-0.1
O=C(N/N=C/c1ccc([N+](=O)[O-])cc1)c1ccc(COc2ccccc2-c2ccccc2)cc1,1.7,15.6*,-8.2,-2.7,0.1,-25.8
Fc1cccc(/C=N/Nc2ccccn2)c1,-6.3,12.8*,-0.8,-3.3,-5.6,-4.8
CCOc1ccc(C(=O)CCC(=O)N(CC)CC(=O)NCc2ccc(Cl)cc2)cc1,-8.6,13.1*,10.6,-4.8,-3.5,7.8
O=C(NCc1nc(-c2ccccc2)no1)c1ccc2c(c1)OCO2,-1.7,nt,-6.7,3.8,-5.0,3.4
COc1ccc(N2CCN(C(=O)COc3ncnc4ccccc34)CC2)cc1,-1.0,-0.2,7.8,0.8,-4.3,-0.5
O=c1cc(CN2CCCCC2)c2ccccc2o1,8.4,nt,nt,nt,nt,nt
COc1cc(C(=O)Nc2ccc(-c3nc4cc(C)ccc4o3)c(O)c2)cc(OC)c1OC,-4.8,35.4*,4.6,2.0,26.9*,1.3
COc1cccc(NC(=O)Nc2nnc(Cc3ccc(OC)c(OC)c3)s2)c1,-2.8,0.5,8.0,-4.2,2.6,-12.7
O=[N+]([O-])c1cccc(CNc2ccc3c(c2)CCC3)c1,2.4,-5.2,-9.3,0.4,-3.9,-3.6
Cc1cccc(NS(=O)(=O)c2ccc(NC(=O)CN(c3cc([N+](=O)[O-])ccc3C)S(C)(=O)=O)cc2)c1,1.5,22.0*,-0.1,1.4,-9.0,-7.7
CCCOc1ccc(CNC(=S)N/N=C/c2ccc([N+](=O)[O-])cc2)cc1,-7.2,11.3*,1.8,1.1,-4.5,3.5
Cc1nc2c(OCCOc3ccc(F)cc3)cccn2c1N(C)C(=O)CCC1CCCC1,11.0,nt,nt,nt,nt,nt
Nc1cc(=O)[nH]c(SCC(=O)Nc2ccc(Br)cc2)n1,0.4,-0.4,-22.6,-5.6,-3.2,-13.1
O=C(COc1ccc2ccccc2c1Br)NNC(=O)Nc1ccccc1,3.1,10.4*,23.6,-1.3,6.5,8.5
O=C(NC(=S)NC1CCCCC1)c1ccccc1[N+](=O)[O-],8.4,17.8*,-6.3,2.0,-2.5,-4.6
Cc1cccc(NC(=O)CSc2nsc(SCC(=O)Nc3cccc(C)c3)c2C#N)c1,0.4,14.2*,19.3,3.8,3.9,1.6
Cc1ccc(NC(=O)c2ccc(Nc3ccccc3F)nc2)cc1,-0.9,30.4*,12.9,-2.5,-2.0,-2.3
C[N+]1=C(/C=C/Nc2ccccc2Cl)C(C)(C)c2ccccc21,9.0,-3.5,10.0,-3.9,-9.2,9.2
COc1ccc(/C=C2\SC(=S)N(CCC(=O)Nc3ccc(C(=O)O)cc3)C2=O)cc1,-17.4,-1.0,15.0,0.2,-7.0,21.0
CC1=C(C(=O)OCC2CCCO2)C(c2ccc(C)cc2)C2=C(CC(C)(C)CC2=O)N1 (stereo unspecified),-3.1,1.1,-0.9,-0.3,-13.8,0.6
CNC(=O)C1(C(F)(F)F)C/C(=C\CCO)CCCO1 (stereo unspecified),-8.3,0.6,-2.0,-1.9,-1.8,-16.8
COc1ccc(-c2cnc3c(NC(C)=O)cc(-c4ccsc4)cn23)cc1OC,54.5*,nt,nt,nt,nt,nt
CCOc1ccc(NC(=S)NNc2ccnc3cc(Cl)ccc23)cc1,20.7,4.3,-5.0,10.6,-5.4,-1.0
SMILES,Rpn11 inh,GRIN3A LBD mod,EBNA-1 inh,TPT1 inhibitor,dFosB activator,ZTA counter
C[C@H]1CN([C@@H](C)CO)C(=O)Cc2cc(NS(C)(=O)=O)ccc2O[C@@H]1CN(C)Cc1ccc(Cl)c(Cl)c1,10.4,-3.3,nt,nt,10.6,nt
Cc1ccc2nc(-c3sc4nc(C)cc(C)c4c3N)[nH]c2c1,5.2,15.2*,-5.6,4.6,-6.6,4.8
CCc1noc(C)c1C(=O)Nc1ccc(F)c(F)c1,-2.3,2.6,-2.5,-0.4,-0.8,-2.8
N#C/C(=C/c1cn(-c2ccccc2)nc1-c1cccc(OCc2ccccc2)c1)C(=O)NCCCn1ccnc1,19.0,-1.7,-4.7,-0.5,31.3*,-0.3
Cc1cc(N)ccc1N1CCCC1,90.1*,-4.6,4.5,-4.4,-11.2,5.2
O=C(Nc1cccc(Cl)c1)c1nc[nH]c1C(=O)NCc1ccccc1,3.6,16.6*,nt,nt,1.6,23.3
CCCCNC(=O)c1cc2n(n1)C(C(F)(F)F)CC(c1ccccc1)N2 (stereo unspecified),4.1,1.3,7.2,-0.3,-3.0,4.0
CCN(Cc1ccncc1)Cc1ccc(OC)c(OC)c1,-2.3,2.4,-4.7,0.0,-0.8,-10.9
N#Cc1nccnc1S(=O)(=O)c1cccs1,nt,-1.2,-9.8,0.2,nt,-7.0
O=C(OCc1c(-c2ccccc2)ncc2ccccc12)c1ccc(F)cc1,3.0,14.0*,nt,nt,-0.9,nt
CC(C)(C)CN1CCC(Oc2cccc(C(=O)NCCCOc3cccnc3)c2)CC1,4.3,0.1,-2.0,0.4,-5.8,5.0
Cc1c(NC(=O)Nc2ccc(C(C)(C)C)cc2)c(=O)n(-c2ccccc2)n1C,-6.5,0.6,-8.2,1.2,-7.8,-2.3
CCOc1ccc(NC(=O)CN(C)C(=O)c2cn(-c3ccccc3)nc2-c2cccs2)cc1OCC,-2.5,-1.1,nt,nt,9.6,nt
COC(=O)C/C=N/N=C1/NC(=O)/C(=C/C(=O)O)S1,-2.5,0.9,-8.1,3.5,-0.1,27.4
CCOc1ccc(CN2CCNC(=O)C2CC(=O)NCCN2CCOC2=O)cc1 (stereo unspecified),-4.4,15.8*,-5.6,-6.5,-2.7,-8.1
S=C(c1ccccc1)N1CCCc2ccccc21,0.1,11.1*,-2.1,-0.3,-1.4,2.5
CCOc1ccc(NC(=O)NC2CCCc3ccccc32)cc1 (stereo unspecified),-0.3,-0.5,-3.0,-2.1,13.2,-24.8
CCOc1ccc(-c2c(C(=O)N/N=C/c3ccsc3)nnn2-c2nonc2N)cc1,3.8,12.7*,-0.4,2.5,-9.1,-1.7
Cc1ccc(S(=O)(=O)N2CC(O)CC2C(=O)OCC(=O)c2ccccc2Cl)cc1C (stereo unspecified),8.9,24.5*,6.0,-2.0,-3.9,8.7
CCCS(=O)(=O)N1CCC(C(=O)NCCC(C)C)CC1,1.5,-2.1,-7.9,-4.3,-3.8,-14.4
O=C1OCCN1C(=O)[C@H]1[C@H](c2ccc(F)cc2)C(c2cccc(Cl)c2)=NN1c1ccc(Br)cc1,-0.4,25.2*,nt,nt,-3.5,nt
CCOc1ccc2nc(NC(=O)CSc3ccc(Cl)cc3)sc2c1,1.6,10.2*,8.8,4.7,4.7,12.6
CCOC(=O)c1ccc(NC(=O)CSc2nncn2-c2cccnc2)cc1,-14.9,0.5,-9.4,1.1,-12.0,-10.1
Cc1ccc(-c2csc(NC(=O)/C=C/c3ccco3)c2C(=O)O)cc1,12.0,-10.8,-2.6,1.4,-16.0,7.0
COc1ccc(-c2csc3ncnc(N4CCN(Cc5ccccc5)CC4)c23)cc1,3.6,14.4*,2.2,-0.1,-17.5,-4.2
COc1ccc(C(=O)N=C2SC3CS(=O)(=O)CC3N2c2ccc(N(C)C)cc2)cc1OC (stereo unspecified),-2.0,1.8,-3.8,-1.4,-3.5,-1.4
COc1cc(Cl)ccc1OCc1cc(C(=O)N(C)CCc2cnn(C)c2)no1,0.2,-2.1,1.4,-2.3,2.7,-15.2
